PubChem BioAssay (NCI)
Compounds without any hit were thinned out: in the full panel of roughly 83,000, 20% have a hit.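 Percent growth is the endpoint: 0 to 100 indicates growth inhibition (40 means 60% inhibition), 0 means no net growth, and negative values indicate cell death.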 Unmarked numbers belong to inactive results. Active and inactive are the calls of the source. The calls were made as follows: active = growth percent below 10; inactive = the rest.

Each molecule was assayed on MDA-MB-468 breast (assay: NCI-60 one-dose screen, 48 h (100 = growth as untreated, 0 = no growth, -100 = all killed)). Details: 10 µM unless noted.

Row | SMILES | growth
1 | COc1cnc2c(c1)C(=O)c1c-2n(CCCn2ccnc2)c(=O)c2cc(OC)c(OC)cc12 | -25.7% (active)
2 | CCC(=O)Oc1ccc(/C(=C(\C)c2ccccc2)c2ccc(OCCN(CC)CC)cc2)cc1 | 82.4%
3 | FC(F)(F)c1ccc(-c2cnc(Cl)nc2N2CCC3(CC2)OCCO3)cc1 | 103%
4 | CCOC(=O)C1=C(C)N=c2s/c(=C\c3cc(Cl)ccc3O)c(=O)n2C1c1ccc(OC)cc1 (centres undefined) | 94.8%
5 | O=c1oc2ccccc2cc1C1=NN=C(SCc2ccccc2)SC1 | 118%
6 | c1ccc(-c2oc(-c3ccccc3)c(CN3CCCCC3)c2CN2CCCCC2)cc1 | -35.9% (active)
7 | Cc1nn(-c2ccccc2)c2ncnc(N/N=C/c3ccccc3)c12 | 84.3%
8 | NC(CO)(CO)c1ccccc1 | 79.9%
9 | O=C(Nn1c(NCC(=O)N2c3ccccc3Sc3ccccc32)nnc1-c1ccc(O)cc1)c1ccccc1 | 104%
10 | Clc1nccc2c(-c3csc(-c4c[nH]c5ccc(Br)cc45)n3)c[nH]c12 | 26.9%
11 | N#Cc1c(-c2ccc(C(F)(F)F)cc2)cc(N2CC(O)C2)n2c1nc1ccccc12 | 67.1%
12 | O=C1CC(c2nc3ccccc3[nH]2)CN1C1CCCCC1 (centres undefined) | 110%
13 | CSc1nn2c(-c3cc4cc(Br)ccc4oc3=O)ccnc2c1C#N | 109%
14 | CC(=O)O[C@H]1CC[C@@]2(C)[C@@H](CC[C@@H]3[C@@H]2CC(=O)[C@@]2(C)[C@H]3C[C@@H](C3CCCC3=O)[C@@H]2C(C)=O)C1 (some centres undefined) | 114%
